# PubChem BioAssay (NCATS)
# Several values for one entry are separate records, joined by “and”; a condition that tells them apart may be missing. Equal values may be shown once. Unmarked numbers belong to inactive results. Records with an inconclusive call do not appear. Entries that show only a call come without a potency. Activity calls are given as the source filed them. Unless noted, calls come from the whole dose curve; as a rule, active = well fitted curve in the direction sought with a large enough effect; inconclusive = small, poorly fitted or top-dose-only effect, or another doubt; inactive = no such curve, though single readings can be large; an effect the other way counts as inactive or inconclusive.
# Legend:
# [1] = Cell Viability - SH-SY5Y (AID 544); conditions: SH-SY5Y neuroblastoma cell viability; viability change, negative = cytotoxic: at 92.2 µM (top of the series);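 note: cells exposed to compound for 40 hours; nearly all actives have a fitted effect of over 55% in size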
# Summary of the method: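 Cells were plated at 1500 per well and allowed 5 hr at 37 °C. Compounds were added across a concentration range and incubated 40 hr at 37 °C. CellTiter-Glo was added for 20 min at room temperature before luminescence reading.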
# [2] = Cellular Toxicity (caspase-3) HUV-EC-C (AID 656)
# Summary of the method: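 Concentration-dependent caspase 3/7 induction was assessed in HUV-EC-C cells exposed for 16 hours. Data scaled between DMSO and tamoxifen (100 uM) controls.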
# [3] = Cellular Toxicity (caspase-3) H-4-II-E (AID 663); conditions: Potency: caspase-3 activation;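 note: cells exposed to compound for 16 hr before readout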
# Summary of the method: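 Caspase 3/7 activation measured by luminescent aminoluciferin substrate cleavage after 16 hr compound treatment of H-4-II-E cells in complete medium. Increase normalized between DMSO (basal) and 100 uM tamoxifen (100%); Hill-equation AC50 from concentration-response.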
# [4] = target: Cytochrome P450 3A4 (Homo sapiens) (UniProt P08684); assay: qHTS Assay for Inhibitors and Substrates of Cytochrome P450 3A4 (AID 884); note: nearly all actives have a fitted effect of over 50% in size
# Summary of the method: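 Luminescent readout of luciferin produced by CYP3A4 (20 nM) dealkylation of Luciferin-PPXE, 25 uM (its KM). NADPH-driven reaction ran 60 min at RT after 10 min compound preincubation; data scaled to 57 uM ketoconazole as 100% inhibition.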
# [5] = MultiTox-Fluor Cytotoxicity Assay - LYMP1-001 - Live Cells (AID 947)
# [6] = Cell Viability - LYMP1-002 - Assay at 16 hr (AID 948)
# Summary of the method: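 In this qHTS, lymphoblastoid LYMP1-002 cells (human) receive compounds for 16 hr at 37 C. Viability is taken from CellTiter-Glo ATP luminescence, and AC50 derives from standard Hill fits.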
# [7] = MultiTox-Fluor Cytotoxicity Assay - LYMP1-002 - Live Cells (AID 955)
# Summary of the method: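 Cells were seeded at 2500 per well and incubated 5 hr. Compounds were then added for 16 hr at 37 C, followed by MultiTox-Fluor reagent for 60 min at room temperature and fluorescence reading of viable-cell protease signal.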
# [8] = Cell Viability - LYMP2-005 (AID 967)
# Summary of the method: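 Luciferase-based ATP quantitation served as the viability measure in human lymphoblastoid LYMP2-005 cells exposed to test compounds for 24 h at 37 C in complete culture medium. Potency (AC50) was obtained by fitting concentration-response curves with the Hill equation.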
# [9] = Cell Viability - LYMP2-017 (AID 972); note: nearly all actives have a fitted effect of over 55% in size
# Summary of the method: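 Cytotoxicity is scored as a concentration-dependent drop in cellular ATP in a human lymphoblastoid line after 24 hr treatment at 37 C. Values are AC50s from Hill-equation modelling.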
# [10] = Cell Viability - LYMP2-002 (AID 977);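 note: compound exposure lasted 24 h at 37 °C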
# Summary of the method: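 Human lymphoblastoid cells (2500/well) in complete medium were preincubated 5 hr at 37 C, then exposed to compounds for 24 hr at 37 C. Intracellular ATP was read by CellTiter-Glo luminescence; AC50 came from Hill-equation concentration-response fits.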
# [11] = qHTS assay for small molecule disruptors of the mitochondrial membrane potential - 1 hr assay (AID 651754; calls by dose curve; note: nearly all actives have a fitted effect of over 35% in size; note: potency is the fitted concentration of half-maximal effect)
# Summary of the method: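 Loss of mitochondrial potential shifts the cationic dye from red mitochondrial aggregates to green cytoplasmic monomers. Cells (HepG2) are treated with compound for 1 hr before a 30 min dye incubation at 37C.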
# [12] = qHTS assay for small molecule disruptors of the mitochondrial membrane potential - 5 hr assay (AID 651755; calls by dose curve; note: nearly all actives have a fitted effect of over 40% in size; note: potency is the fitted concentration of half-maximal effect)
# Summary of the method: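 Membrane-potential dye readout: red aggregate (540 ex/590 em) versus green monomer (490 ex/535 em) fluorescence after 30 min dye loading, following 5 hr compound exposure at 37C of overnight-plated HepG2 cells.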
# [13] = target: Tumor necrosis factor (Homo sapiens) (UniProt P01375); assay: qHTS assay to identify small molecules that stimulate Tumor Necrosis Factor-alpha (TNF-alpha) secretion (AID 651757; active = well fitted curve in the direction sought with a large enough effect in the signal ratio; the % refers to the signal ratio)
# Summary of the method: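 Human monocytic THP-1 cells are plated, treated with compound and held at 37 C for 17 hrs. Labeled anti-TNF-alpha antibody mixture is then added; after 3 hr at room temperature, TR-FRET signal reports secreted TNF-alpha.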
# [14] = qHTS assay for environmental chemicals that activate the Aryl hydrocarbon Receptor (AhR) signaling pathway (AID 651777); conditions: 1A2-DRE human hepatoma cells, luciferase, 24 h; activation: active compounds read high; note: nearly all actives have a fitted effect of over 15% in size; note: potency is the fitted concentration of half-maximal effect
# Summary of the method: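 Induction of CYP1A2 transcription through AhR is detected by luciferase in 1A2-DRE hepatoma cells. Compounds or DMSO act for 24 hr at 37 C before a 30 min One-Glo step at room temperature.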
# [15] = target: Nuclear receptor ROR-gamma (Homo sapiens) (UniProt P51449); assay: qHTS assay for small molecule antagonists of the retinoid-related orphan receptor gamma (ROR-gamma) signaling pathway (AID 651802);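 note: CHO cells with doxycycline-induced ROR-gamma expression; nearly all actives have a fitted effect of over 60% in size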
# Summary of the method: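 Steps: cells dispensed; compound or DMSO transferred by pin tool; doxycycline added to induce the ROR response element-driven luciferase; plates held 16hr at 37C; ONE-Glo added and luminescence measured.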
# [16] = target: Nuclear receptor subfamily 1 group I member 2 (Rattus norvegicus) (UniProt Q9R1A7); assay: qHTS assay for small molecule activators of the rat pregnane X receptor (rPXR) signaling pathway (AID 651751; call rule not given here); conditions: rPXR reporter cells, luciferase (One-Glo), 24 h
# [17] = Cell Viability - Mesenchymal (AID 546);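 note: cells exposed to compound for 40 hours before reading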
# Summary of the method: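 CellTiter-Glo luminescence (intracellular ATP, 20 min room temperature) after 40 hr compound exposure at 37 °C of 1000 glomerulus-derived human kidney mesenchymal cells/well; AC50 values obtained by fitting qHTS concentration-response data to the Hill equation.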
# [18] = Cellular Toxicity (caspase-3) SHSY5Y (AID 657);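 note: cells exposed to compound for 16 hours at 37 °C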
# Summary of the method: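 Readout: caspase-cleaved peptide-aminoluciferin substrate driving luciferase light in SH-SY5Y neuroblastoma cells after 16 h treatment. Response normalized to DMSO and 10 uM staurosporine controls.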
# [19] = Cellular Toxicity (caspase-3) Mesangial (AID 660);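 note: combined caspase 3 and 7 activity read by Caspase-Glo luminescence; cells exposed to compound for 16 h before the caspase read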
# Summary of the method: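 Seed cells derived from normal human renal glomeruli, incubate 5 h, add compounds across concentrations and incubate 16 h at 37 °C. Caspase 3/7 activation is then quantified by luciferase light, with AC50 derived by Hill modeling.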
# [20] = Cell Viability - LYMP2-023 (AID 975);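 note: cellular ATP measured by luciferase luminescence as viability proxy; nearly all actives have a fitted effect of over 55% in size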
# Summary of the method: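 Steps: seed 2500 human lymphoblastoid cells per well, incubate 5 hr at 37 C, add compound for 24 hr at 37 C, add CellTiter-Glo, hold 30 min at room temperature, read luminescence. AC50 derived by Hill modelling.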
# Chain of Cytochrome P450 3A4 (Homo sapiens) (P08684 whole entry, looked up): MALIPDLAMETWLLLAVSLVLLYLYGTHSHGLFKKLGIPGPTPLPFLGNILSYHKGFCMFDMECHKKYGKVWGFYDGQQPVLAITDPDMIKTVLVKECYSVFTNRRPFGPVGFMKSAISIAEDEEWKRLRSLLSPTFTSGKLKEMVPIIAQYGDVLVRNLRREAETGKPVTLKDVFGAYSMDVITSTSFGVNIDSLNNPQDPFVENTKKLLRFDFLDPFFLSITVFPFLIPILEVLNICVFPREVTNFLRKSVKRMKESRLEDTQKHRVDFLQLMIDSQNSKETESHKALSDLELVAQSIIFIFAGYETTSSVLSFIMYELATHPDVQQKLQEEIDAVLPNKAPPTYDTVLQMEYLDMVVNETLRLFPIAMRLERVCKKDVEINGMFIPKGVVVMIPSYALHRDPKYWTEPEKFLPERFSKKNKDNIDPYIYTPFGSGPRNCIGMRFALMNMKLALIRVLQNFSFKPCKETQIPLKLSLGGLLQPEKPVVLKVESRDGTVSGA
# Chain of Tumor necrosis factor (Homo sapiens) (P01375 whole entry, looked up): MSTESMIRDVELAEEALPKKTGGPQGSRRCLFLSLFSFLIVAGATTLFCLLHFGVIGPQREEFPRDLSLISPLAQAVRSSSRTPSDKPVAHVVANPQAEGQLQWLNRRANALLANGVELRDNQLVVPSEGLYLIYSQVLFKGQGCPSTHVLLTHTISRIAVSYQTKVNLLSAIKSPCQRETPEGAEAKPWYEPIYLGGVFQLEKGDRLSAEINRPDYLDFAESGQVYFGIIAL
# Chain of Nuclear receptor subfamily 1 group I member 2 (Rattus norvegicus) (Q9R1A7 whole entry, looked up): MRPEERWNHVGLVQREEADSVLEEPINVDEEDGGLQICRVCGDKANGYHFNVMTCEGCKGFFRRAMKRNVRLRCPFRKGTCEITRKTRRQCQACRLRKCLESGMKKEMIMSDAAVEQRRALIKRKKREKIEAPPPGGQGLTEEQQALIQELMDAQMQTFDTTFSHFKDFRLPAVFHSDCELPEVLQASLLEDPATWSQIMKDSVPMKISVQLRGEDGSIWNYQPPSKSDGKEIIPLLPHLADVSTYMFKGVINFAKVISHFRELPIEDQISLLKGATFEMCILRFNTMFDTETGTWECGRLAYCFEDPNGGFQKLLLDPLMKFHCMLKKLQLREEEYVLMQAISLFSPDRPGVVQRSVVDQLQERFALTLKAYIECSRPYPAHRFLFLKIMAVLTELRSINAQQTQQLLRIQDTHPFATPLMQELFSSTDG
# Chain of Nuclear receptor ROR-gamma (Homo sapiens) (P51449 whole entry, looked up): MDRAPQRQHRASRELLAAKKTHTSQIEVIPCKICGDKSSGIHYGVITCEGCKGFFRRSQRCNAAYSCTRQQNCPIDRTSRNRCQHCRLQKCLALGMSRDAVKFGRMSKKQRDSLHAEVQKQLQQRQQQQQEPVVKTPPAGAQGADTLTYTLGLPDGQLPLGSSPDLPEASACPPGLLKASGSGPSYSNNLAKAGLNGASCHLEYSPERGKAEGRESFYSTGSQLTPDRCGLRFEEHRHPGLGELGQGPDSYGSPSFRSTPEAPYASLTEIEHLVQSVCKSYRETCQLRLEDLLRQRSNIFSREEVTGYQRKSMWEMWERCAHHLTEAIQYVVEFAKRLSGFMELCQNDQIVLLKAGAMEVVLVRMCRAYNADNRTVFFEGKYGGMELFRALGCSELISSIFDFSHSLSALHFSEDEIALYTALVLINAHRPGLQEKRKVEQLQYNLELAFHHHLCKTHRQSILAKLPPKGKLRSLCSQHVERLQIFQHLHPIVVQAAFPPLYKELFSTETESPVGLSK
smiles,measurement,setting,value
CCN(CC)CCO,Potency,[1],inactive
same,outcome,[2],inactive
same,Potency,[3],inactive
same,Potency,[4],inactive
same,outcome,[5],inactive
same,outcome,[6],inactive
same,outcome,[7],inactive
same,Potency,[8],inactive
same,Potency,[9],inactive
same,Potency,[10],inactive
same,Potency,[11],inactive
same,Potency,[12],inactive
same,outcome,[13],inactive
same,activation,[14],3.62%
same,Potency,[15],inactive
same,max response,[16],0.466%
O=[N+]([O-])c1ccc2c3c(cccc13)CC2,Potency,[17],inactive
same,outcome,[2],inactive
same,outcome,[18],inactive
same,outcome,[19],inactive
same,Potency,[3],inactive
same,outcome,[6],inactive
same,Potency,[8],inactive
same,Potency,[9],inactive
same,Potency,[20],inactive
same,Potency,[10],inactive
same,Potency,[11],37.6 µM (active)
same,outcome,[13],inactive
same,Potency,[15],inactive
OCCOCCO,Potency,[1],inactive
same,Potency,[17],inactive
same,outcome,[2],inactive
same,outcome,[18],inactive
same,outcome,[19],inactive
same,Potency,[3],inactive
same,Potency,[4],inactive
same,outcome,[5],inactive
same,outcome,[6],inactive
same,outcome,[7],inactive
same,Potency,[8],inactive
same,Potency,[9],inactive
same,Potency,[20],inactive
same,Potency,[10],inactive
same,Potency,[11],inactive
same,Potency,[12],inactive
same,outcome,[13],inactive
same,activation,[14],-0.842%
same,Potency,[15],inactive
same,max response,[16],3.46%
CCSC(=O)N1CCCCCC1,Potency,[1],inactive
same,Potency,[17],inactive
same,outcome,[2],inactive
same,outcome,[19],inactive
same,Potency,[3],inactive
same,Potency,[4],inactive
same,outcome,[5],inactive
same,outcome,[6],inactive
same,outcome,[7],inactive
same,Potency,[8],inactive
same,Potency,[9],inactive
same,Potency,[20],inactive
same,Potency,[10],inactive
same,Potency,[11],inactive
same,Potency,[12],inactive
same,outcome,[13],inactive
same,activation,[14],-0.667% and 0.714%
same,Potency,[15],inactive
same,max response,[16],-3.47% and 3.01%
c1ccc(Nc2ccc(Nc3ccccc3)cc2)cc1,outcome,[2],inactive
same,outcome,[18],inactive
same,outcome,[19],inactive
same,Potency,[3],inactive
same,Potency,[4],inactive
same,outcome,[5],inactive
same,Potency,[8],inactive
same,Potency,[9],inactive
same,Potency,[10],inactive
same,Potency,[11],42.2 µM (active)
same,Potency,[12],59.6 µM (active)
same,Potency,[15],inactive
CCN(CC)N=O,Potency,[1],inactive
same,Potency,[17],inactive
same,outcome,[2],inactive
same,Potency,[4],inactive
same,outcome,[5],inactive
same,outcome,[6],inactive
same,outcome,[7],inactive
same,Potency,[8],inactive
same,Potency,[9],inactive
same,Potency,[20],inactive
same,Potency,[10],inactive
same,Potency,[11],inactive
same,Potency,[12],inactive
same,outcome,[13],inactive
same,activation,[14],-0.0915%
same,Potency,[15],inactive
same,max response,[16],3.34%
CN(C)c1ccc(N=Nc2ccccc2)cc1,Potency,[17],inactive
same,outcome,[2],inactive
same,outcome,[18],inactive
same,outcome,[19],inactive
same,Potency,[3],inactive
same,Potency,[4],inactive
same,outcome,[5],inactive
same,outcome,[6],inactive
same,outcome,[7],inactive
same,Potency,[9],inactive
same,Potency,[14],44.7 µM (active)
